# Data as given in the supplement of paper PMC12282887.
# ± gives the standard deviation of the averaged measurements.
# Columns and labels:
# Experiment in all cases: promoter activity interaction Z-score (Lux/OD deviation from empty-vector control); higher = stronger promoter induction by the compound
# [1] = tested on: E. coli BW25113 acrABp lux reporter
# Procedure, shortened: (§1)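 E. coli BW25113 (wild type or marA, soxS or rob deletion) carrying low-copy luxCDABE promoter reporters grew in 40 µl LB Lennox in 384-well plates at 37°C. Each compound was tested at four 1:2 dilutions in biological duplicates. OD600 and luminescence were read every 30 min for 12 h. Areas were taken over 0–8 h (wild type) or 1–9 h (mutants), and wells below 10% of median growth area were removed. The score is the Z-transformed residual of growth-normalised luminescence fitted against the empty-vector control.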
# [2] = tested on: E. coli BW25113 micFp lux reporter
# Procedure, shortened: as §1
# [3] = tested on: E. coli BW25113 ompFp lux reporter
# Procedure, shortened: as §1
# [4] = tested on: E. coli BW25113 robp lux reporter
# Procedure, shortened: as §1
# [5] = tested on: E. coli BW25113 soxSp lux reporter
# Procedure, shortened: as §1
# [6] = tested on: E. coli BW25113 tolCp lux reporter
# Procedure, shortened: as §1
# [7] = 22.7 µg/ml, genetic background: wild type
# [8] = 22.7 µg/ml, genetic background: ΔmarA
# [9] = 22.7 µg/ml, genetic background: Δrob
# [10] = 22.7 µg/ml, genetic background: ΔsoxS
# [11] = 45.3 µg/ml, genetic background: wild type
# [12] = 45.3 µg/ml, genetic background: ΔmarA
# [13] = 45.3 µg/ml, genetic background: Δrob
# [14] = 45.3 µg/ml, genetic background: ΔsoxS
# [15] = 90.6 µg/ml, genetic background: wild type
# [16] = 90.6 µg/ml, genetic background: ΔmarA
# [17] = 90.6 µg/ml, genetic background: Δrob
# [18] = 90.6 µg/ml, genetic background: ΔsoxS
# [19] = 181.2 µg/ml, genetic background: wild type
# [20] = 181.2 µg/ml, genetic background: ΔmarA
# [21] = 181.2 µg/ml, genetic background: Δrob
# [22] = 181.2 µg/ml, genetic background: ΔsoxS
smiles,measurement,setting,value
C[C@]12CCC(=O)C=C1CC[C@@H]1[C@@H]2[C@@H](O)C[C@@]2(C)[C@H]1CC[C@]2(O)C(=O)CO [Hydrocortisone],promoter activity interaction Z-score,[1]; [7],0.0762 ± 0.23
same,promoter activity interaction Z-score,[1]; [8],1.29 ± 0.12
same,promoter activity interaction Z-score,[1]; [9],0.155 ± 0.043
same,promoter activity interaction Z-score,[1]; [10],-0.247 ± 0.36
same,promoter activity interaction Z-score,[1]; [11],-0.118 ± 0.13
same,promoter activity interaction Z-score,[1]; [12],-0.299 ± 0.39
same,promoter activity interaction Z-score,[1]; [13],-0.0995 ± 0.075
same,promoter activity interaction Z-score,[1]; [14],-0.18 ± 0.021
same,promoter activity interaction Z-score,[1]; [15],-0.0327 ± 0.25
same,promoter activity interaction Z-score,[1]; [16],0.944 ± 0.81
same,promoter activity interaction Z-score,[1]; [17],-0.203 ± 0.1
same,promoter activity interaction Z-score,[1]; [18],-0.563 ± 0.76
same,promoter activity interaction Z-score,[1]; [19],-0.103 ± 0.25
same,promoter activity interaction Z-score,[1]; [20],0.322 ± 0.17
same,promoter activity interaction Z-score,[1]; [21],-0.0446 ± 0.063
same,promoter activity interaction Z-score,[1]; [22],-0.63 ± 0.4
same,promoter activity interaction Z-score,[2]; [7],-0.121 ± 0.17
same,promoter activity interaction Z-score,[2]; [8],-0.0598 ± 0.096
same,promoter activity interaction Z-score,[2]; [9],0.0274 ± 0.19
same,promoter activity interaction Z-score,[2]; [10],-0.338 ± 0.18
same,promoter activity interaction Z-score,[2]; [11],-0.199 ± 0.022
same,promoter activity interaction Z-score,[2]; [12],-0.00993 ± 0.17
same,promoter activity interaction Z-score,[2]; [13],-0.112 ± 0.071
same,promoter activity interaction Z-score,[2]; [14],-0.292 ± 0.17
same,promoter activity interaction Z-score,[2]; [15],-0.0486 ± 0.33
same,promoter activity interaction Z-score,[2]; [16],0.0152 ± 0.072
same,promoter activity interaction Z-score,[2]; [17],-0.0859 ± 0.072
same,promoter activity interaction Z-score,[2]; [18],-0.443 ± 0.012
same,promoter activity interaction Z-score,[2]; [19],-0.162 ± 0.41
same,promoter activity interaction Z-score,[2]; [20],0.0829 ± 0.11
same,promoter activity interaction Z-score,[2]; [21],0.0154 ± 0.043
same,promoter activity interaction Z-score,[2]; [22],-0.487 ± 0.11
same,promoter activity interaction Z-score,[3]; [7],-0.318 ± 0.33
same,promoter activity interaction Z-score,[3]; [8],-1.05 ± 0.19
same,promoter activity interaction Z-score,[3]; [9],-0.188 ± 0.34
same,promoter activity interaction Z-score,[3]; [10],-0.146 ± 0.36
same,promoter activity interaction Z-score,[3]; [11],-0.51 ± 0.41
same,promoter activity interaction Z-score,[3]; [12],-0.8954 ± 0.0059
same,promoter activity interaction Z-score,[3]; [13],-0.15 ± 0.053
same,promoter activity interaction Z-score,[3]; [14],-0.152 ± 0.059
same,promoter activity interaction Z-score,[3]; [15],-0.587 ± 0.064
same,promoter activity interaction Z-score,[3]; [16],-0.994 ± 0.16
same,promoter activity interaction Z-score,[3]; [17],-0.657 ± 0.24
same,promoter activity interaction Z-score,[3]; [18],-1.03 ± 0.14
same,promoter activity interaction Z-score,[3]; [19],-0.507 ± 0.061
same,promoter activity interaction Z-score,[3]; [20],-0.698 ± 0.09
same,promoter activity interaction Z-score,[3]; [21],-0.507 ± 0.34
same,promoter activity interaction Z-score,[3]; [22],-0.928 ± 0.4
same,promoter activity interaction Z-score,[4]; [7],0.0773 ± 1.2
same,promoter activity interaction Z-score,[4]; [8],0.0463 ± 0.066
same,promoter activity interaction Z-score,[4]; [9],0.694 ± 1.1
same,promoter activity interaction Z-score,[4]; [10],-0.236 ± 0.064
same,promoter activity interaction Z-score,[4]; [11],-0.333 ± 0.93
same,promoter activity interaction Z-score,[4]; [12],0.247 ± 0.23
same,promoter activity interaction Z-score,[4]; [13],0.312 ± 0.14
same,promoter activity interaction Z-score,[4]; [14],0.174 ± 0.55
same,promoter activity interaction Z-score,[4]; [15],-0.0645 ± 0.73
same,promoter activity interaction Z-score,[4]; [16],-0.315 ± 0.028
same,promoter activity interaction Z-score,[4]; [17],0.1 ± 1.2
same,promoter activity interaction Z-score,[4]; [18],-0.777 ± 0.35
same,promoter activity interaction Z-score,[4]; [19],-0.438 ± 0.64
same,promoter activity interaction Z-score,[4]; [20],-0.167 ± 0.27
same,promoter activity interaction Z-score,[4]; [21],0.558 ± 0.36
same,promoter activity interaction Z-score,[4]; [22],0.106 ± 1
same,promoter activity interaction Z-score,[5]; [7],0.274 ± 0.098
same,promoter activity interaction Z-score,[5]; [8],-0.206 ± 0.075
same,promoter activity interaction Z-score,[5]; [9],0.0559 ± 0.11
same,promoter activity interaction Z-score,[5]; [10],-0.266 ± 0.045
same,promoter activity interaction Z-score,[5]; [11],0.0799 ± 0.065
same,promoter activity interaction Z-score,[5]; [12],-0.198 ± 0.084
same,promoter activity interaction Z-score,[5]; [13],0.0141 ± 0.1
same,promoter activity interaction Z-score,[5]; [14],-0.247 ± 0.054
same,promoter activity interaction Z-score,[5]; [15],-0.0463 ± 0.13
same,promoter activity interaction Z-score,[5]; [16],-0.321 ± 0.095
same,promoter activity interaction Z-score,[5]; [17],-0.185 ± 0.0079
same,promoter activity interaction Z-score,[5]; [18],-0.58 ± 0.1
same,promoter activity interaction Z-score,[5]; [19],-0.0782 ± 0.16
same,promoter activity interaction Z-score,[5]; [20],-0.3408 ± 0.003
same,promoter activity interaction Z-score,[5]; [21],-0.284 ± 0.044
same,promoter activity interaction Z-score,[5]; [22],-0.743 ± 0.29
same,promoter activity interaction Z-score,[6]; [7],0.184 ± 0.076
same,promoter activity interaction Z-score,[6]; [8],0.724 ± 1.1
same,promoter activity interaction Z-score,[6]; [9],0.231 ± 1.1
same,promoter activity interaction Z-score,[6]; [10],-0.0445 ± 0.42
same,promoter activity interaction Z-score,[6]; [11],-0.258 ± 0.085
same,promoter activity interaction Z-score,[6]; [12],0.509 ± 1.2
same,promoter activity interaction Z-score,[6]; [13],0.65 ± 0.86
same,promoter activity interaction Z-score,[6]; [14],-1.3 ± 0.73
same,promoter activity interaction Z-score,[6]; [15],0.153 ± 0.86
same,promoter activity interaction Z-score,[6]; [16],0.621 ± 0.97
same,promoter activity interaction Z-score,[6]; [17],0.0433 ± 0.14
same,promoter activity interaction Z-score,[6]; [18],-0.413 ± 0.29
same,promoter activity interaction Z-score,[6]; [19],-0.363 ± 0.23
same,promoter activity interaction Z-score,[6]; [20],0.0951 ± 0.92
same,promoter activity interaction Z-score,[6]; [21],0.261 ± 1.6
same,promoter activity interaction Z-score,[6]; [22],0.18 ± 0.34
